The values below come from PubChem BioAssay.

Activity calls are given as the source filed them. Unless noted, how the calls were made is not given here.

Test [1] relates to Wnt5a (protein binding on small-molecule microarray). Description: Wnt5a binders on small-molecule microarray, primary screen, biophysical, 635/667 nm fluorescence (AID 1142).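 Further: fluorescence read at 667 nm with signal to noise per printed feature.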 To be noted: 635 nm fluorescence, higher = more signal.
A short description of test [2]: cell viability in Huh7 cells, primary screen, cytotoxicity control for HCV replication inhibitor project, CellTiter-Glo luminescence, basal, 48 h (AID 1143).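 Further: Huh7 hepatoma cells carrying a hepatitis C replication reporter with no stimulus; test concentration not given here.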 Conditions: Huh7 HCV replicon, higher = more signal, called active from +8 up or from −8 down.
A short description of test [3]: P. aeruginosa biofilm formation inhibitors, primary screen, PAO1 strain, BacTiter-Glo luminescence, LB-PBS (AID 1144). Conditions: 12 h, higher = more signal.
Test [4] can be described thus: CREB reporter modulators without forskolin, primary screen, cell-based, PC12, CRE-LacZ reporter, unstimulated (AID 1145). To be noted: no forskolin, luminescence, 4.5 h, higher = more signal, called active from +8 up or from −8 down.
Test [5] is described as follows: CREB reporter modulators under forskolin, primary screen, cell-based, PC12, CRE-LacZ reporter, forskolin-stimulated (AID 1146).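 Further: PC12 cells with 6xCRE LacZ reporter stimulated by forskolin 10 µM; beta-galactosidase reporter signal reflecting CREB driven transcription.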 To be noted: luminescence, 4.5 h, higher = more signal, called active from +8 up or from −8 down.
The target of test [6] is Streptavidin (Streptomyces avidinii) (UniProt P22629). As to the kind of experiment: streptavidin binders on small-molecule microarray, primary screen, artefact control for SMM compound annotation, biophysical, 635/667 nm fluorescence (AID 1147).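 Further: signal reflects streptavidin binding to arrayed compounds as a control protein.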 To be noted: streptavidin binding, higher = more signal.
Streptavidin (Streptomyces avidinii), sequence (P22629 whole entry, looked up): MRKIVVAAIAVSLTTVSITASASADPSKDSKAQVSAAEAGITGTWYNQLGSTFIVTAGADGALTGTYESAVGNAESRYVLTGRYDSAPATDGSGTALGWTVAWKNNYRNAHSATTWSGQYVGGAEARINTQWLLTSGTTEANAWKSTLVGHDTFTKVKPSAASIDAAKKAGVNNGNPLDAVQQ
Test [7] in a line: small-molecule binders of probe aInhba, primary screen, biochemical, small-molecule microarray, 635/667 nm fluorescence (AID 1148).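 Further: score merges 667nm spot fluorescence with signal-to-noise for antibody binding to printed compounds.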 Conditions: higher = more signal.
Test [8] concerns the target Torsin-1A (Homo sapiens) (UniProt O14656). Description: torsin A binders from cell lysate, primary screen, small-molecule microarray, wild-type, 635/667 nm (AID 1149). To be noted: COS7 hTOR1A-WT lysate, 635 nm fluorescence, higher = more signal.
The target is the same in test [9]. As to the kind of experiment: small-molecule binders of mutant TOR1A in lysate, primary screen, cell lysate, small-molecule microarray, COS7 lysate, 635/667 nm fluorescence (AID 1150).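 Further: score pools 667 nm emission and signal to noise measuring lysate protein binding.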 To be noted: COS7 hTOR1A mutant lysate, 635 nm fluorescence, higher = more signal.
The test system of test [10] is Sonic hedgehog protein (Shh). Description: small-molecule binders of Shh protein, primary screen, biochemical, small-molecule microarray, 635/667 nm fluorescence (AID 1151).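 Further: Shh protein binding to compounds spotted on small-molecule microarray slides; score combines spot fluorescence intensity with signal-to-noise across triplicate slides.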 Conditions: small-molecule microarray binding, 635 nm fluorescence; higher = more signal.
The nature of test [11]: E. coli DRC41 culture turbidity changes, primary screen, E. coli filamentation inducer project, strain DRC41, OD650, 48 h (AID 1152).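 Further: E. coli MC1000 strain DRC41 lacking acrAB efflux pump and sulA.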 Conditions: E. coli DRC41 (acrAB sulA), higher = more signal, called active from +8 up or from −8 down.
The nature of test [12]: small-molecule binders of probe aLefty1, primary screen, biochemical, small-molecule microarray, 635/667 nm fluorescence (AID 1153).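 Further: score merges spot fluorescence with signal-to-noise ratio from the scanned slide images.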 To be noted: higher = more signal.
A short description of test [13]: PSAC antagonists in infected red cells, primary screen, cell-based, P. falciparum Indochina, OD700, 1 h (AID 1154). To be noted: P. falciparum Indochina infected RBC osmotic lysis, higher = more signal, called active from +8 up or from −8 down.
Test [14] can be described thus: PSAC antagonists in infected red cells, primary screen, cell-based, P. falciparum Indochina, OD700, 2 h (AID 1155).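 Further: lysis reports solute entry through the parasite surface anion channel PSAC; channel blockers reduce lysis of infected cells.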 To be noted: P. falciparum Indochina infected erythrocytes, osmotic lysis OD700; higher = more signal, called active from +8 up or from −8 down.
Test [15] is described as follows: osmotic lysis modulators in infected erythrocytes, primary screen, PSAC antagonist project, cell-based, P. falciparum Indochina, OD700, 3 h (AID 1156). To be noted: higher = more signal, called active from +8 up or from −8 down.
The nature of test [16]: PSAC antagonists in infected red cells, primary screen, cell-based, P. falciparum Indochina, OD700, 18 h (AID 1157). Conditions: P. falciparum Indochina infected erythrocytes, osmotic lysis OD700, 18 h; higher = more signal, called active from +8 up or from −8 down.
Test [17] is described as follows: modulators of S6 phosphorylation in cells, primary screen, cell-based, A549, cytoblot, luminescence, serum-stimulated (AID 1158).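 Further: serum-stimulated A549 lung adenocarcinoma cells; signal is phosphorylated S6 detected by cytoblot immunostaining with HRP secondary.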 Conditions: A549 phospho-S6 cytoblot, 5 h, higher = more signal.
In test [18] the target is NADPH oxidase 2 (Homo sapiens) (UniProt P04839). As to the kind of experiment: NOX2-dependent H2O2 signal modulators, primary screen, NOX inhibitor project, cell-based, HEK293-NOX2, PMA-stimulated, Amplex Red fluorescence (AID 1159). Further: test concentration not given here. Conditions: 45 min, higher = more signal, called active from +8 up or from −8 down.
NADPH oxidase 2 (Homo sapiens), sequence (P04839 whole entry, looked up): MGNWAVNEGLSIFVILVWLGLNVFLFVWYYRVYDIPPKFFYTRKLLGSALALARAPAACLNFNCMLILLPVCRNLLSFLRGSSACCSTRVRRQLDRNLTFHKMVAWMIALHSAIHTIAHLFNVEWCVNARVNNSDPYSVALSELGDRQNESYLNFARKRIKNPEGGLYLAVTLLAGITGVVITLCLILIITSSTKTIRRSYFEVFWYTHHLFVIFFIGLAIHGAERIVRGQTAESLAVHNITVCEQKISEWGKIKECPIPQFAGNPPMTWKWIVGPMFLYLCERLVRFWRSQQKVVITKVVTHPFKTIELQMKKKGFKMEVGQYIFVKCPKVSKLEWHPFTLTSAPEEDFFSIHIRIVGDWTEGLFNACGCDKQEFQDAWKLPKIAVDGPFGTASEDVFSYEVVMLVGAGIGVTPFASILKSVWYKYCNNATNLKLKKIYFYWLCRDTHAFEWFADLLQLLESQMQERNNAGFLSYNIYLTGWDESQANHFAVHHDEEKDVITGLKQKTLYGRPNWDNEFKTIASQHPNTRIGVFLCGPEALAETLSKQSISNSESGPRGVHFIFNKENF
Test [19] addresses NADPH oxidase 4 (Homo sapiens) (UniProt Q9NPH5). As to the kind of experiment: NOX4-dependent H2O2 signal modulators, primary screen, NOX inhibitor project, cell-based, HEK293-NOX4, tetracycline-induced, Amplex Red fluorescence (AID 1160). To be noted: 45 min, higher = more signal, called active from +8 up or from −8 down.
For test [20], the target named is NADPH oxidase 5 (Homo sapiens) (UniProt Q96PH1). Description: NOX5-dependent H2O2 signal modulators, primary screen, NOX inhibitor project, cell-based, HEK293-NOX5, Amplex Red fluorescence (AID 1161). Conditions: HEK293-NOX5, ionomycin, 45 min, higher = more signal.
NADPH oxidase 5 (Homo sapiens), sequence (Q96PH1 whole entry, looked up): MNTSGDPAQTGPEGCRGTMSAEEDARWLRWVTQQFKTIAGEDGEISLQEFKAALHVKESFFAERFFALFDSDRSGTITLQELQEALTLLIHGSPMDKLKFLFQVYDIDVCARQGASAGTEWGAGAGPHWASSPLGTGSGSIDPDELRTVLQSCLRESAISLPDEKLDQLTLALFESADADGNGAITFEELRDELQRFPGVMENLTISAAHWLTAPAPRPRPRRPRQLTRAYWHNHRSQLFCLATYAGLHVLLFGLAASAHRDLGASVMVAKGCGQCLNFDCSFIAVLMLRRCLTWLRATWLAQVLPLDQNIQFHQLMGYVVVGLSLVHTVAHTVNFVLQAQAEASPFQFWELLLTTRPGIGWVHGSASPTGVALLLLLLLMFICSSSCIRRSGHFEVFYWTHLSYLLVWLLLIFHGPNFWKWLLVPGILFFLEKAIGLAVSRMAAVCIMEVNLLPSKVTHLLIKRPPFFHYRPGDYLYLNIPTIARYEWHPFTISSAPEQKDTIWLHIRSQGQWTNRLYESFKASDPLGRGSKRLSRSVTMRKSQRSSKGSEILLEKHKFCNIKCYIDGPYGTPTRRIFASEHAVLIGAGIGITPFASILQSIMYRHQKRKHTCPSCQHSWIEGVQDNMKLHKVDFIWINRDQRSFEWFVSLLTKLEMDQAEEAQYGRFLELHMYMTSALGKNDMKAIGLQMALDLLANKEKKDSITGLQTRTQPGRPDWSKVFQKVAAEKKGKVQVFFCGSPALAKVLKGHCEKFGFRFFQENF

NADPH oxidase 4 (Homo sapiens), sequence (Q9NPH5 whole entry, looked up): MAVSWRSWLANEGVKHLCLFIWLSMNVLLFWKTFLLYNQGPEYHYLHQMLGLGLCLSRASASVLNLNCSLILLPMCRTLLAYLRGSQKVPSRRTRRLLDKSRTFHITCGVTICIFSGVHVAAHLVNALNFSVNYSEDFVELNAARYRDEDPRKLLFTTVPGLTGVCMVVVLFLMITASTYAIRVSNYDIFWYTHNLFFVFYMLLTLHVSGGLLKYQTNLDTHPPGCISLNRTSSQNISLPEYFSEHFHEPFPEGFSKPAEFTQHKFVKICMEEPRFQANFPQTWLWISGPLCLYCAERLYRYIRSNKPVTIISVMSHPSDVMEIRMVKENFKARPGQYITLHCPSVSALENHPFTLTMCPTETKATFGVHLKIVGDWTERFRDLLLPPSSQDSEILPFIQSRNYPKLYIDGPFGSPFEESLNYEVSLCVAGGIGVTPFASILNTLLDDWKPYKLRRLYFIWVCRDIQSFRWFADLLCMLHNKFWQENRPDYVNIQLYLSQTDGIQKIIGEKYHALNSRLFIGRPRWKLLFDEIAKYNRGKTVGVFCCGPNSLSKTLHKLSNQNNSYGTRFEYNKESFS
Torsin-1A (Homo sapiens), sequence (O14656 whole entry, looked up): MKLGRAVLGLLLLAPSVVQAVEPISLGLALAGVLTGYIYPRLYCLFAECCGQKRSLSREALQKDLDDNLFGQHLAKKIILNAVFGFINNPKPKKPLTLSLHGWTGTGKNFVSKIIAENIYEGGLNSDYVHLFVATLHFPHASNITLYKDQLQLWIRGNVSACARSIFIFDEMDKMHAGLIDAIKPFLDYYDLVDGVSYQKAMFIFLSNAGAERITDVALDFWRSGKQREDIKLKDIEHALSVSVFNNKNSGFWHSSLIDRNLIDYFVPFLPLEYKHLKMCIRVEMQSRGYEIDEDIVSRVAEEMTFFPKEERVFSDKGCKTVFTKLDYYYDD

In the case of `COC(=O)c1c(CC[C@@H](CO)NC(=O)N[C@H](Cn2cc(C3(O)CCCCC3)nn2)C(C)C)oc(C(C)=O)c1C(=O)OC`, the composite z-score in test [1] is 0.359; in [6], 1.31; in test [7] it was -0.0523; with Torsin-1A (Homo sapiens) [8], 0.881; with Torsin-1A (Homo sapiens) [9], 0.756; in [10] it was 1.59. The compound further came in with a composite z-score in test [12] of 0.102. The z-score in test [2] is -2.81 (inactive); in [3], -0.875 (inactive); in test [4], 1.34 (inactive); in [5], -1.13 (inactive); in [11] it was 1.51 (inactive); in test [13] it was 1.45 (inactive). Besides, the z-score in [14] is -0.141 (inactive); in [15], 1.02 (inactive); in test [16] it was -0.152 (inactive); in test [17], 2.22; in test [18] it was -3.25 (inactive); in [19] it was -0.839 (inactive). The compound further displayed a z-score in test [20] of 0.655.
For the compound `COC(=O)c1c(CC[C@@H](CO)NC(=O)N2CCC[C@H]2Cn2cc(Cc3ccccc3)nn2)oc(C(C)=O)c1C(=O)OC`, the composite z-score in test [1] is -0.0725; in test [6] it was -0.114; in test [7], -0.0736; in the test with Torsin-1A (Homo sapiens) [8], -0.0521; in the test with Torsin-1A (Homo sapiens) [9] it was 0.398; in [10], 1.84. Moreover, in test [12], the composite z-score is -0.177. For the same compound, the z-score in test [2] is -0.393 (inactive); in test [3] it was 0.726 (inactive); in test [4], -0.244 (inactive); in [5] it was -0.152 (inactive); in [11], -0.195 (inactive); in test [13], 0.133 (inactive). Further, the z-score was 0.258 (inactive) in test [14]; 0.876 (inactive) in test [15]; -0.033 (inactive) in test [16]; 0.567 in test [17]; -1.79 (inactive) in [18]; -0.894 (inactive) in test [19]. For the same compound, in [20], the z-score was -1.85.
As for `COc1ccc([Si](C)(C)[C@@H]2[C@@H](CC(=O)N(CCO)Cc3ccccc3)O[C@]3(C(=O)N(Cc4cccc(N5CCOC5=O)c4)c4ccccc43)[C@H]2C)cc1`, the composite z-score in test [1] is -0.129; in [6] it was -0.121; in [7], -0.176; with Torsin-1A (Homo sapiens) [8], 0.787; with Torsin-1A (Homo sapiens) [9] it was 0.347; in test [10], 1.52. For the same compound, in test [12], the composite z-score amounted to 0.677. For the same compound, the z-score in test [2] was -5.47 (inactive); in test [3], -0.122 (inactive); in test [4], 0.748 (inactive); in [5], -0.62 (inactive); in test [11] it was -0.179 (inactive); in test [13], 5.73 (inactive). In addition, the z-score is 1.14 (inactive) in [14]; -0.0706 (inactive) in test [15]; 0.843 (inactive) in [16]; 0.475 in test [17]; 1.08 (inactive) in test [18]; 1.35 (inactive) in test [19]. The same compound returned a z-score in [20] of 1.75.
Turning to `CC(C)(C)OC(=O)CC[C@]1(C(=O)NCc2ccccc2)N=C(c2ccc(OCCCO)cc2)O[C@H]1c1ccccc1CN=[N+]=[N-]`, the composite z-score in [1] stood at 1.3; in test [6], 1.2; in [7], 0.138; with Torsin-1A (Homo sapiens) [8], 0.245; with Torsin-1A (Homo sapiens) [9], 0.895; in [10] it was 1.36. Besides, the composite z-score in test [12] is 0.146. Besides, the z-score in test [2] is -3.05 (inactive); in test [3] it was -0.368 (inactive); in test [4], 0.344 (inactive); in test [5] it was -0.156 (inactive); in test [11], 0.829 (inactive); in test [13] it was 25.3 (active). Moreover, the z-score in [14] was 12.3 (active); in [15], 3.22 (inactive); in [16], 1.65 (inactive); in test [17], 0.224; in [18], -0.174 (inactive); in test [19], -0.533 (inactive). In addition, the z-score in test [20] is -1.47.
